This passage reports z-score results from PubChem BioAssay.

SMILES strings stand for the structures. A number with no mark means an inactive call.

A short description of the test: resazurin metabolic signal in A549 cells – cell-based, resazurin fluorescence, 24 h, PK04 Diversity Set, profiling panel (AID 1171). Also: test concentration not given here. Particulars: A549 viability, higher = more signal, called active from +8 up or from −8 down. (The colour change of resazurin is a common sign of viable cells or microbes.)
For `CC(C)=NOC(C)CN1CCCc2nc(C)c(C)cc21` (stereo not given), the z-score was -0.373. For `COC(=O)[C@H](C)NC(=O)CCC1CC(OC(=O)NCc2cccc3ccccc23)CC2(CCCC(COC(=O)NCCOc3ccccc3)O2)O1` (stereo not given in full), the z-score was 1.33. As for `C[C@@H]1CC[C@@H](C(=O)O)N[C@H]1c1cccc(N2CCOCC2)c1`, the figure is 0.148; as for `COC(=O)[C@@H]1CC[C@H](C)[C@@H](c2ccc(Br)cc2)N1C[C@H](O)CN=[N+]=[N-]`, -0.624; as for `CCOC(=O)[C@H](Cc1ccccc1)NC(=O)CCC1CC(OC(=O)NCCc2ccc(F)cc2)CC2(CCCC(COC(=O)NCc3cccc(C(F)(F)F)c3)O2)O1` (stereo not given in full), 1.39. As for `COc1cccc([C@H]2Oc3ccc(OC)cc3C(=NOCC[C@@H]3C=C[C@H](OC(C)=O)[C@@H](COC(C)=O)O3)[C@@H]2O)c1`, the figure is -0.945; as for `CC(=O)OC[C@H]1O[C@H](CC=NO[C@@H](C)c2cc(-c3c(C)cc(C)cc3C)no2)C=C[C@@H]1OC(C)=O`, -0.0973; as for `CCOC(=O)NN=C1C[C@@H](O)[C@@H](O)[C@@H]2[C@@H]3C(=O)N(c4ccc(F)cc4F)C(=O)[C@@H]3CC[C@H]12`, 0.745.

In the case of `O=C1[C@H]2[C@H]3[C@H](O)[C@H](O)CC(=NO[C@@H]4O[C@H](CO)[C@@H](O)[C@H](O)[C@H]4O)[C@H]3CC[C@H]2C(=O)N1C[C@@H]1CCCO1`, the z-score was -0.6. With `CCOC(=O)[C@H](Cc1ccccc1)NC(=O)CCC1CC(OC(=O)NCCc2ccc(F)cc2)CC2(CCCC(COC(=O)NCCC(C)C)O2)O1` (stereo not given in full), the z-score was 1.87.

For `CO[C@H]1COC(=O)[C@H](C)COC(=O)[C@@H](OCc2ccccc2)C=C[C@@H]1C`, the z-score was -0.0266. As for `O=C1[C@H]2[C@H]3[C@H](O)[C@H](O)CC(=NOC[C@@H](O)COCc4ccco4)[C@@H]3CC[C@H]2C(=O)N1Cc1ccccc1`, the figure is 1.06; as for `CC(C)=CCCC(C)=CCON=C1C[C@@H](O)[C@@H](O)[C@@H]2[C@@H]3C(=O)N(Cc4ccc5c(c4)OCO5)C(=O)[C@@H]3CC[C@H]12`, -0.0045. In the case of `COC(=O)[C@H](C)NC(=O)CC=C[C@@H](C)[C@@H]1C=C[C@H](O)[C@@H](CO)O1`, the z-score was -0.521. For `COc1ccc(COC(=O)NN=C2C[C@@H](O)[C@@H](O)[C@@H]3[C@@H]4C(=O)N(C[C@@H]5CCCO5)C(=O)[C@@H]4CC[C@@H]23)cc1`, the z-score was -0.547.
